Test results from ChEMBL document CHEMBL3988442, “University of Dundee, Small-Polar-MMV Screening Library” (2021).
About 13,000 (27%) of roughly 48,000 compounds showed an effect of 50% or more. The list shows a part of the results.

These compounds were tested on Wolbachia pipientis (assay: Anti-Wolbachia Cell-Based Screen). Details: 5 µM.
Type: functional
Design: scale not given: in the data most compounds retested in dose-response had high values

Structure (SMILES)	Percent Effect [%]
CCN(CC)CCCNc1nccc(-c2cn(C)nc2C)n1	-2.773
O=C(NCc1cn2c(n1)CN(Cc1ccccn1)CC2)C1CCC1.O=C(O)C(F)(F)F.O=C(O)C(F)(F)F	-6.874
CCn1cc(S(=O)(=O)N2CCCCCC2c2cc(C)no2)cn1 (centres undefined)	176.5
CN1CCN(C(=O)[C@H]2CC[C@@H]3[C@@H](CCN3Cc3nccs3)O2)CC1	100.9
O=C(CCC1CC1)N1C[C@@H](CN2CCCC2)[C@@H](CO)C1	-10.86
CC(=O)N1[C@H](Cn2cncn2)C[C@@H]2CN(c3ncccn3)CC[C@@H]21	-1.924
Cn1cc(N2C(=O)CC[C@@H]3[C@H]2CCN3Cc2cccc(C#N)c2)cn1.O=C(O)C(F)(F)F.O=C(O)C(F)(F)F	96.87
CCCc1cc(CNC2CCN(c3nc(C)cc(C)n3)CC2)on1	99.03
COc1ccc(NC(=O)c2cnc(N(C)C3CCCCC3)nc2N)cc1	-20.25
c1ccc(-c2cc(CN3CCC(c4ccn[nH]4)CC3)on2)cc1	-18.74
Cc1nc(C)n(C2CCCN(C(=O)COCc3ccccc3)C2)n1 (centres undefined)	-1.544
COc1cccc(-n2c(C)cc(C(=O)O)c2C)c1	1.282
O=C(NCCN1CCOCC1)c1cc(Cl)c2c(c1)OCCCO2	12.84
Cn1c(C(N)=O)cc2c1CN(C(=O)C1CCCN(C3CCCC3)C1)CC2 (centres undefined)	-3.385
Cc1nccnc1N1C[C@H]2CN(C3CCOCC3)C[C@@]2(C(=O)O)C1	-7.502
O=C(OCc1cccs1)c1cccc(C(=O)N2CCCC2)n1	-3.794
COc1cccc(CN2C[C@@H](F)[C@@H](OCc3nc4cnccc4[nH]3)C2)c1	-9.076
c1csc(-c2nc(CN3CCCC3Cn3cncn3)co2)c1 (centres undefined)	2.244
CCS(=O)(=O)N1CCC2(CC1)CN(c1cccnc1)C(=O)CO2.O=C(O)C(F)(F)F	93.05
O=C(CNCCn1cccn1)NCC1(c2ccccc2)CCCC1	152.5
CCc1[nH]ncc1C(=O)N1CCCC(n2ccnc2C(C)C)C1 (centres undefined)	-14.63
COCCNC(=O)Cn1cc(OCc2ccccc2)c(=O)cc1CO	143.5
COC(=O)N1CCN(Cc2ccccc2C(C)(C)C#N)CC1	-9.14
Cc1cc(-c2ccccc2C(=O)O)nc(C2CCCN(C(C)C)C2)n1 (centres undefined)	128.4
CS(=O)(=O)NC[C@]12COC[C@H]1CN(C(=O)c1ccccc1)C2	7.31
CN(Cc1ccco1)Cc1ccccc1CNC(=O)c1ccc[nH]1	22.22
CN(C)C(=O)N1CC2(CCN(CC3CC3)CC2)c2cc(F)ccc21.O=C(O)C(F)(F)F	-28.12

Structure (SMILES)	Percent Effect [%]
CCOc1ccc(CNC(=O)N2CCCC(CO)C2)cc1F (centres undefined)	1.945
CCC(=O)N1CCN(C(=O)CCn2cccn2)CC1	5.19
CC(=O)N1CCCC1c1cccc(C)c1C (centres undefined)	2.963
CC(C)CC(=O)N1CCCn2cnc(CNS(C)(=O)=O)c2C1	117
Cc1ncc2c(n1)C1(CCN(C(=O)C(C)C)CC1)OCC2.Cl	141.2
COc1ccc(F)cc1C(=O)N1CCCC(n2nc(C)nc2C)C1 (centres undefined)	-10.5
CNc1nc(C)cc(NC2CCCN(C3Cc4ccccc4C3)C2)n1 (centres undefined)	43.21
O=C(CNCCn1cccn1)NCC1(c2ccccc2)CCC1	123.8
Cc1cnn(CC2CCN(CC(O)COc3ccccc3)CC2)c1 (centres undefined)	7.728
Cc1ccc(C2CSCCN2C(=O)c2ccsc2)o1 (centres undefined)	6.011
COc1ccc(CN(C)[C@@H]2CN(C(=O)c3ccccc3)C[C@H]2O)cc1	114.6
Cc1cc(C(=O)NCc2cccnc2OC(C)C)no1	-0.04653
CCCS(=O)(=O)N1C[C@@H]2COC[C@]2(CN2CCOCC2)C1.O=C(O)C(F)(F)F	-7.734
Cc1nn(C)c(C)c1C1CCCN1C(=O)c1ccc(Cl)o1 (centres undefined)	-7.187
Cc1ccccc1OCCCC(=O)N(C)CCC#N	8.227
CCCn1ccnc1CN1CCC(Oc2cccc(F)c2)(C(=O)O)CC1	-7.212
c1ncn(Cc2ccc(CNCc3ccc4c(c3)OCCO4)cc2)n1	118.2
CC(Cn1cccn1)NC(=O)NCc1cccs1 (centres undefined)	-5.342
CC(=O)N1CCC(N2CC[C@H](c3nc4cc(F)ccc4o3)C2)CC1	-6.986
Cc1cn2c(n1)CCC(NC(=O)c1c[nH]c(C)n1)C2 (centres undefined)	3.74
CN(C)C(=O)NCc1nnc2n1CCN(Cc1ccsc1)C2	3.865
Cc1cccc(C2(C(=O)NS(=O)(=O)c3cnn(C)c3)CCCC2)c1	-9.611
Cc1cc(C)n(CC2CCCN2CC(=O)N(C)Cc2cnn(C)c2)n1 (centres undefined)	3.257
CC(C)(O)CCc1cccc(C(=O)NCC2CN(S(C)(=O)=O)CCO2)c1 (centres undefined)	-12.96
CSc1ncc(C(=O)N2C[C@@H](NC(C)=O)[C@H](c3ccc(C)cc3)C2)cn1	-0.9583
CC1(C(=O)NCCCOc2ccccc2F)CC(=O)N2C=CC=CC2=N1 (centres undefined)	94.6
CN(Cc1cccs1)C(=O)c1ccc(N2CCOCC2)c(F)c1	-5.296
